Data from PubChem BioAssay (NCI).
About 83,000 compounds went through this panel and 20% of them were active in at least one assay; those are over-represented in the sample as a whole.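 Activity criterion: percent growth below 10, measured after cells in 96-well plates were exposed to a single compound concentration for 48 hours.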 Active and inactive are the calls of the source.

Tests used:
Experiment in all cases: NCI-60 one-dose screen, 48 h (100 = growth as untreated, 0 = no growth, -100 = all killed)
Details in all cases: 10 µM unless noted
NCI/ADR-RES ovarian = tested on: NCI/ADR-RES ovarian
T-47D breast = tested on: T-47D breast
BT-549 breast = tested on: BT-549 breast
MDA-MB-435 melanoma = tested on: MDA-MB-435 melanoma
SW-620 colon = tested on: SW-620 colon
MCF7 breast = tested on: MCF7 breast
HCT-116 colon = tested on: HCT-116 colon
HCC-2998 colon = tested on: HCC-2998 colon
KM12 colon = tested on: KM12 colon

Measured: growth

COC(=O)C1CCC(NC(=O)c2csc([C@@H](C[C@H](C(C)C)N(C)C(=O)[C@@H](NC(=O)[C@H]3CCCCN3C)C(C)C)OC(C)=O)n2)CC1 (some centres not stated)
active: BT-549 breast -20.7% | MDA-MB-435 melanoma -48.5% | HCT-116 colon 5.04% | KM12 colon 9.7%
inactive: NCI/ADR-RES ovarian 11.8% | T-47D breast 64.4% | SW-620 colon 28.1% | MCF7 breast 19.4% | HCC-2998 colon 20.2%

C=CC12CCN(CC1)C(C(O)c1ccnc3ccc(OC)cc13)C2 (configuration not stated)
inactive: NCI/ADR-RES ovarian 91.8% | T-47D breast 82.5% | BT-549 breast 103% | MDA-MB-435 melanoma 56.5% | SW-620 colon 88.9% | MCF7 breast 66.5% | HCT-116 colon 60.5%
active: HCC-2998 colon -34.8%

COc1ccc2nc(NC(=O)COc3cc(/C=C\c4cc(OC)c(OC)c(OC)c4)ccc3OC)sc2c1
active: NCI/ADR-RES ovarian -5.38% | MDA-MB-435 melanoma -45.1%
inactive: T-47D breast 19.9% | BT-549 breast 55.4% | SW-620 colon 25.5% | MCF7 breast 16.9% | HCT-116 colon 12.6% | HCC-2998 colon 45.5% | KM12 colon 16.8%

CCCCCCCC(=O)OCC(=O)[C@]1(O)Cc2c(O)c3c(c(O)c2[C@@H](OC2CC(N)C(O)C(C)O2)C1)C(=O)c1c(OC)cccc1C3=O (some centres not stated)
inactive: NCI/ADR-RES ovarian 50.7%
active: T-47D breast -69.2% | BT-549 breast -84% | MDA-MB-435 melanoma -80.5% | SW-620 colon -62.5% | MCF7 breast -94.4% | HCT-116 colon -73.4% | HCC-2998 colon -90.1% | KM12 colon -96.2%

COC(=O)[C@@H](C)C[C@H](Cc1ccccc1)NC(=O)c1nc([C@@H](C[C@H](C(C)C)N(C)C(=O)[C@@H](NC(=O)[C@H]2CCCCN2C)C(C)C)OC(C)=O)sc1C(C)C
inactive: T-47D breast 53.1% | SW-620 colon 24.9% | MCF7 breast 18.3%
active: NCI/ADR-RES ovarian 8.7% | BT-549 breast -35.6% | MDA-MB-435 melanoma -46.8% | HCT-116 colon -5.54% | HCC-2998 colon 3.15% | KM12 colon 1.85%

[Cl][Hg][c]1cc(Br)cc(Br)c1
inactive: NCI/ADR-RES ovarian 81.1% | T-47D breast 27.5% | BT-549 breast 48% | MDA-MB-435 melanoma 58.2% | SW-620 colon 29% | MCF7 breast 15.1% | HCT-116 colon 64% | HCC-2998 colon 85.4% | KM12 colon 70.4%

CCC1(C(C)C)C(=O)NC(=S)NC1=O
inactive: NCI/ADR-RES ovarian 115% | T-47D breast 106% | BT-549 breast 113% | MDA-MB-435 melanoma 101% | SW-620 colon 97% | MCF7 breast 105% | HCT-116 colon 106% | HCC-2998 colon 117% | KM12 colon 100%

O=[N+]([O-])c1ccc(OP(=O)(CCl)N(CCCl)CCCl)cc1 (configuration not stated)
inactive: NCI/ADR-RES ovarian 101% | T-47D breast 93.8% | BT-549 breast 93.6% | MDA-MB-435 melanoma 104% | SW-620 colon 102% | MCF7 breast 92.5% | HCT-116 colon 97.9% | HCC-2998 colon 105% | KM12 colon 101%

CC[C@H](C)[C@H](NC(=O)c1ccccn1)C(=O)N(C)[C@H](C[C@@H](OC(C)=O)c1nc(C(=O)N[C@@H](Cc2ccccc2)C[C@H](C)C(=O)OC)cs1)C(C)C
active: MDA-MB-435 melanoma -25.3% | HCT-116 colon 9.41%
inactive: NCI/ADR-RES ovarian 16.1% | T-47D breast 80.7% | BT-549 breast 24.2% | SW-620 colon 25.7% | MCF7 breast 21.2% | HCC-2998 colon 23.9% | KM12 colon 10.2%

CCCCN1CCCC[C@@H]1C(=O)N[C@H](C(=O)N(C)[C@H](CCc1nc(C(=O)N[C@@H](Cc2ccccc2)C[C@H](C)C(=O)OC)cs1)C(C)C)[C@@H](C)CC
inactive: NCI/ADR-RES ovarian 65.7% | T-47D breast 44.2% | BT-549 breast 36.4% | SW-620 colon 63.7% | MCF7 breast 18.5% | HCT-116 colon 31.6% | HCC-2998 colon 61.7% | KM12 colon 28%
active: MDA-MB-435 melanoma -30%

CCCCN1CCCC[C@@H]1C(=O)N[C@H](C(=O)N(C)[C@H](C[C@@H](OC(C)=O)c1nc(C(=O)NC2CCC(C(=O)OC)CC2)cs1)C(C)C)C(C)C (some centres not stated)
active: MDA-MB-435 melanoma -43.9%
inactive: NCI/ADR-RES ovarian 41.2% | T-47D breast 27.4% | BT-549 breast 40.1% | SW-620 colon 19.5% | MCF7 breast 24.6% | HCT-116 colon 14% | HCC-2998 colon 67.6% | KM12 colon 24.6%

CCC(O)(CN)c1ccccc1 (configuration not stated)
inactive: NCI/ADR-RES ovarian 105% | T-47D breast 99.6% | BT-549 breast 104% | MDA-MB-435 melanoma 105% | SW-620 colon 100% | MCF7 breast 102% | HCT-116 colon 99.8% | HCC-2998 colon 106% | KM12 colon 103%

CNC12C3C4C1C1C2C3C41C(=O)N[C@H](C(=O)N(C)[C@H](C[C@@H](OC(C)=O)c1nc(C(=O)N[C@@H](Cc2ccccc2)C[C@H](C)C(=O)OC)cs1)C(C)C)C1CC1 (some centres not stated)
inactive: NCI/ADR-RES ovarian 62% | T-47D breast 50.9% | SW-620 colon 53.1% | MCF7 breast 15.7%
active: BT-549 breast -34.7% | MDA-MB-435 melanoma -18.5% | HCT-116 colon 2.93% | HCC-2998 colon -60.8% | KM12 colon -9.24%

CC(=O)O[C@H](C[C@H](C(C)C)N(C)C(=O)[C@@H](NC(=O)[C@H]1CCCCN1C)C(C)C)c1nc(C(=O)NC2CCC(C(=O)O)CC2)cs1 (some centres not stated)
inactive: NCI/ADR-RES ovarian 96.8% | T-47D breast 50.4% | BT-549 breast 45.6% | SW-620 colon 32.6% | MCF7 breast 18.5% | HCT-116 colon 34.8% | HCC-2998 colon 83.7% | KM12 colon 39.2%
active: MDA-MB-435 melanoma -28.9%

O=[N+]([O-])c1cnc[nH]1
inactive: NCI/ADR-RES ovarian 104% | T-47D breast 117% | BT-549 breast 112% | MDA-MB-435 melanoma 105% | SW-620 colon 104% | MCF7 breast 94.8% | HCT-116 colon 106% | HCC-2998 colon 102% | KM12 colon 107%

CN1C(=O)N[C@H]2[C@@H]3NC(=O)c4ccc(Br)n4[C@@H]3C[C@]21O
active: T-47D breast -10.6% | BT-549 breast -47.8% | MDA-MB-435 melanoma -30.6% | SW-620 colon -4.51% | MCF7 breast -4.96% | HCT-116 colon -17.1% | HCC-2998 colon -24.1% | KM12 colon -12.8%
inactive: NCI/ADR-RES ovarian 48.6%

CCN(CC)CCOC(=O)C(OC(C)C)(c1ccccc1)c1ccccc1
inactive: NCI/ADR-RES ovarian 100% | T-47D breast 93.8% | BT-549 breast 96.6% | MDA-MB-435 melanoma 103% | SW-620 colon 91.5% | MCF7 breast 95.3% | HCT-116 colon 78.4% | HCC-2998 colon 108% | KM12 colon 101%

CCC[CH2][Sn]([CH2]CCC)([CH2]CCC)[O]c1ccc(Cl)cc1Cl
active: NCI/ADR-RES ovarian -84.6% | T-47D breast -84% | BT-549 breast -81.7% | MDA-MB-435 melanoma -60.7% | SW-620 colon -92.9% | MCF7 breast -93% | HCT-116 colon -79.9% | HCC-2998 colon -95.4% | KM12 colon -94.2%

C[C@@]12CC[C@@H](O)C[C@@H]1CC[C@H]1[C@H]2CC[C@@]2(C)[C@H](c3ccc(=O)oc3)CC[C@@]12O
active: NCI/ADR-RES ovarian -39.6% | T-47D breast -18.1% | BT-549 breast -84.2% | MDA-MB-435 melanoma -81.9% | SW-620 colon -68.3% | MCF7 breast -27% | HCT-116 colon -76% | HCC-2998 colon -50.7% | KM12 colon -87.6%

CN1CCC(c2c[nH]c3ccccc23)C1 (configuration not stated)
inactive: NCI/ADR-RES ovarian 94.5% | T-47D breast 97% | BT-549 breast 110% | MDA-MB-435 melanoma 97.9% | SW-620 colon 104% | MCF7 breast 94.8% | HCT-116 colon 94.2% | HCC-2998 colon 94.1% | KM12 colon 107%

CCc1ccccc1[C@@H]1C[C@]2(C)CCO[C@@H]2OO1
inactive: NCI/ADR-RES ovarian 105% | T-47D breast 101% | BT-549 breast 111% | MDA-MB-435 melanoma 109% | SW-620 colon 102% | MCF7 breast 95.7% | HCT-116 colon 96.3% | HCC-2998 colon 93.7% | KM12 colon 101%

C[C@]12CC[C@H]3[C@@H](CC4SC(N)=NC45C/C(=N/NC(N)=O)CC[C@]35C)[C@@H]1CCC2=O (some centres not stated)
active: NCI/ADR-RES ovarian -5.32% | T-47D breast -21% | MDA-MB-435 melanoma -58.8% | SW-620 colon -59.2% | MCF7 breast -55.6% | HCT-116 colon 6.35%
inactive: BT-549 breast 107% | HCC-2998 colon 63.9% | KM12 colon 20.5%

COc1cc2c(cc1OCCCn1c(-c3ccccn3)nc3ccccc31)N=C[C@@H]1CCCN1C2=O
inactive: T-47D breast 35.4%
active: NCI/ADR-RES ovarian 3.97% | BT-549 breast -17.1% | MDA-MB-435 melanoma -23.6% | SW-620 colon 0.272% | MCF7 breast 1.32% | HCT-116 colon -14.4% | HCC-2998 colon 2.04% | KM12 colon -31.7%

CCOC(=O)[C@@H](C)C[C@H](Cc1ccccc1)NC(=O)c1csc([C@@H](C[C@H](C(C)C)N(C)C(=O)[C@H](CC)NC(=O)[C@H]2CCCCN2C)OC(C)=O)n1
active: NCI/ADR-RES ovarian 7.74% | BT-549 breast -18.9% | MDA-MB-435 melanoma -35.7% | HCT-116 colon -7.81% | HCC-2998 colon 3.85% | KM12 colon 4.85%
inactive: T-47D breast 53.1% | SW-620 colon 30.3% | MCF7 breast 18.8%

CC[C@H](C)[C@H](NC(=O)NC(C)(C)C)C(=O)N(C)[C@H](C[C@@H](OC(C)=O)c1nc(C(=O)N[C@@H](Cc2ccccc2)C[C@H](C)C(=O)OC)cs1)C(C)C
active: BT-549 breast -14.6% | MDA-MB-435 melanoma -44.9% | HCT-116 colon 1.01%
inactive: NCI/ADR-RES ovarian 23.3% | T-47D breast 53.5% | SW-620 colon 20.5% | MCF7 breast 13.1% | HCC-2998 colon 20% | KM12 colon 13.8%

COC(=O)C12CC(NC(=O)c3csc([C@@H](C[C@H](C(C)C)N(C)C(=O)[C@@H](NC(=O)[C@H]4CCCCN4C)C(C)C)OC(C)=O)n3)(C1)C2
active: NCI/ADR-RES ovarian -4.67% | BT-549 breast -25.8% | MDA-MB-435 melanoma -43.7% | HCT-116 colon 4.37%
inactive: T-47D breast 75.2% | SW-620 colon 27.4% | MCF7 breast 15.4% | HCC-2998 colon 10.4% | KM12 colon 11.1%

C=COC(=O)CCN1CC1
inactive: NCI/ADR-RES ovarian 111% | T-47D breast 106% | BT-549 breast 110% | MDA-MB-435 melanoma 105% | SW-620 colon 106% | MCF7 breast 101% | HCT-116 colon 103% | HCC-2998 colon 110% | KM12 colon 107%
